Experimental data taken from PubChem BioAssay.
For part of these data: Measured potencies and affinities stand elsewhere. Active and inactive are the calls of the source.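 Rule for the calls, unless noted: active = primary screen activator hit with a dose response curve and TRPC4 channel activation at any tested dose; inactive = no activation, no dose response, or not a primary hit.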

Experiments:
[1] = test system: TRPC4 beta (transient receptor potential cation channel C4), mouse; assay: activators of mouse TRPC4 channel, confirmation, cell-based, Fluo4 calcium, HEK293 TRPC4beta/mu-opioid, duplicates, 10 µM (AID 2426;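 active = fluorescence ratio normalized to control raised more than 50% in primary screen plus both repeat runs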;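 for activation: percent rise of integrated ratio over buffer wells lacking compound which define 0%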); details: Fluo4 calcium fluorescence, at 10 µM; active compounds read high
[2] = test system: transient receptor potential cation channel C4 beta (TRPC4), mouse; assay: activators of mouse TRPC4 channel, confirmation, cell-based, second round, Fluo4, HEK293 TRPC4beta/mu-opioid, 1 µM (AID 2461;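 active = primary screen active and over 50% activation in each of two duplicate runs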); details: Fluo4 calcium fluorescence, at 1 µM; active compounds read high
[3] = test system: TRPC4 (transient receptor potential cation channel C4 beta), mouse; assay: positive allosteric modulators of mouse TRPC4, confirmation, cell-based, second round, Fluo-4, HEK293 TRPC4beta/mu-opioid, 1 µM (AID 2554;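 active = primary screen hit whose fluorescence ratio, in both repeats, exceeds the weak agonist control mean by 3 SD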); details: DAMGO EC20, Fluo-4 calcium flux, at 1 µM; active compounds read high
[4] = test system: TRPC4 beta (transient receptor potential cation channel C4), mouse; assay: positive allosteric modulators of mouse TRPC4, confirmation, cell-based, Fluo-4, HEK293 TRPC4beta/mu-opioid (AID 2555;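 active = primary screen hit whose calcium fluorescence ratio, in both repeats, exceeds the weak agonist control mean by 3 SD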); details: DAMGO EC20, Fluo-4 calcium flux, at 10 µM; active compounds read high
[5] = biological target: Short transient receptor potential channel 4 (Mus musculus) (UniProt Q9QUQ5); assay: inhibitors of mouse TRPC4 channel, confirmation, cell-based, Fluo4, HEK293 TRPC4beta/mu-opioid (AID 2636;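 active = calcium signal cut by more than 3 SD below the full-agonist control yet still positive, in both repeats and the earlier primary screen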); details: DAMGO, Fluo4 calcium flux, at 10 µM; active compounds read high
Chain of Short transient receptor potential channel 4 (Mus musculus) (Q9QUQ5 whole entry, looked up): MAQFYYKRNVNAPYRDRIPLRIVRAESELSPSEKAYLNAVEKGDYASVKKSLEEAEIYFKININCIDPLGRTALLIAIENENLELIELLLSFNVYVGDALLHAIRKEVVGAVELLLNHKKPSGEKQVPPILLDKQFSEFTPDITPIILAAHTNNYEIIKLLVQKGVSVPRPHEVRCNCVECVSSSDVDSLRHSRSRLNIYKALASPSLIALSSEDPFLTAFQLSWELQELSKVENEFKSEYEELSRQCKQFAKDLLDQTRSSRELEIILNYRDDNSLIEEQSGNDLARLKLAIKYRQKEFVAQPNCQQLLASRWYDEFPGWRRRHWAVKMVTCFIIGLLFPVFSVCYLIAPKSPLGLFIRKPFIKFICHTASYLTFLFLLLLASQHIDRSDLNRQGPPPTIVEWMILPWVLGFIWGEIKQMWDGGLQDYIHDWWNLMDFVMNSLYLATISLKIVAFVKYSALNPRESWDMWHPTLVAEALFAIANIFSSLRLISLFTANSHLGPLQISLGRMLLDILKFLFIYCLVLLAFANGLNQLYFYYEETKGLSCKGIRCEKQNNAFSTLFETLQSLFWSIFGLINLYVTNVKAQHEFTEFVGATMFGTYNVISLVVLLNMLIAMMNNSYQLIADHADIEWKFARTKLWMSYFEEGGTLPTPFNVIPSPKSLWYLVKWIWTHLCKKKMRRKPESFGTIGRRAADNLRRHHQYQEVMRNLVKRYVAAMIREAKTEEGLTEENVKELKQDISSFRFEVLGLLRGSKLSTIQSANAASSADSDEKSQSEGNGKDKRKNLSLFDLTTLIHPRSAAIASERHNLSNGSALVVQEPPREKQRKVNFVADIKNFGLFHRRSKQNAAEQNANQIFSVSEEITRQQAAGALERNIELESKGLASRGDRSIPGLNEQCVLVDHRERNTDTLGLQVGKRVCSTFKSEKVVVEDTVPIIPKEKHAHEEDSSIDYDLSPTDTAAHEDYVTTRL

[6] = biological target: Short transient receptor potential channel 4 (Mus musculus) (UniProt Q9QUQ5); assay: inhibitors of mouse TRPC4 channel, confirmation, cell-based, second round, Fluo4, HEK293 TRPC4beta/mu-opioid, 1 µM (AID 2637;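 active = calcium signal ratio cut to more than 3 SD under the fully stimulated control mean yet still positive, in both repeats and the primary screen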;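 for inhibition: percent of integrated ratio relative to wells lacking test compound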); details: Fluo4 calcium flux, DAMGO, at 1 µM; active compounds read high
[7] = biological target: Short transient receptor potential channel 4 (Mus musculus) (UniProt Q9QUQ5); assay: mouse TRPC4 channel activators, dose response, cell-based, HEK293 TRPC4/mu-opioid, Fluo-4 calcium (AID 434937)
[8] = biological target: Short transient receptor potential channel 4 (Mus musculus) (UniProt Q9QUQ5); assay: TRPC4 positive allosteric modulators, dose response, cell-based, HEK293 TRPC4/mu-opioid, Fluo-4 calcium, EC20 DAMGO (AID 434941;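 active = earlier screen potentiator hit that boosts the TRPC4 ion channel at some dose, with a dose response; inactive = no potentiation, no dose response, or not a prior hit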;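 note: calcium entry triggered by an EC20 dose of DAMGO at the co-expressed mu-opioid receptor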)
[9] = biological target: Short transient receptor potential channel 6 (Mus musculus) (UniProt Q61143); assay: inhibition of mouse TRPC6 channel, confirmation, selectivity assay for TRPC4 inhibitor project, cell-based, HEK293, membrane potential dye, duplicate (AID 434948;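 active = active in primary screen and both duplicates, each dropping signal beyond three positive-control SD with fluorescence still positive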); details: HEK293 TRPC6, membrane potential dye fluorescence, at 10 µM, stimulated with maximal-effect acetylcholine; active compounds read high
Chain of Short transient receptor potential channel 6 (Mus musculus) (Q61143 whole entry, looked up): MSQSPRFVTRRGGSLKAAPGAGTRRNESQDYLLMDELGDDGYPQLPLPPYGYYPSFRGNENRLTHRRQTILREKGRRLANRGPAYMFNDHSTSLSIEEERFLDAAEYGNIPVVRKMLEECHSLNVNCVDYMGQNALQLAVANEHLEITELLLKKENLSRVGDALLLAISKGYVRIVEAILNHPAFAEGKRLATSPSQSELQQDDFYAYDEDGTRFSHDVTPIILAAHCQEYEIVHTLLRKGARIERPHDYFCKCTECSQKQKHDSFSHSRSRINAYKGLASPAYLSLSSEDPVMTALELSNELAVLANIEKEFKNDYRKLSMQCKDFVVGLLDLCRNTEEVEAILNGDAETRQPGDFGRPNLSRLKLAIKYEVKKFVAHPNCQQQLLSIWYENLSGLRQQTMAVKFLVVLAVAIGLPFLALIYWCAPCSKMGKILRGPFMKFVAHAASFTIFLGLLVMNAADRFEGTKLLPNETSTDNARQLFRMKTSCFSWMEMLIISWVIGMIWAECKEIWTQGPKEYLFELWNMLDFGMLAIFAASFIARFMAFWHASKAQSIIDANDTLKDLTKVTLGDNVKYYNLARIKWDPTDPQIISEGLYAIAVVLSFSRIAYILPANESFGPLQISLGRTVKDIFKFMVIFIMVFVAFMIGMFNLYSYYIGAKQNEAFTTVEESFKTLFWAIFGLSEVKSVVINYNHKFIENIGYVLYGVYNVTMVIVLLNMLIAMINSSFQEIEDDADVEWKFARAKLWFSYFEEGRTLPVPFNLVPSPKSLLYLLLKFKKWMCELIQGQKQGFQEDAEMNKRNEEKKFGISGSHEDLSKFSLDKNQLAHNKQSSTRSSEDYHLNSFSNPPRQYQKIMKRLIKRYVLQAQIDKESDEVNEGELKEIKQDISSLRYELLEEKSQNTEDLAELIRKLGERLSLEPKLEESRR

[10] = biological target: Short transient receptor potential channel 6 (Mus musculus) (UniProt Q61143); assay: activation of mouse TRPC6 channel, confirmation, selectivity assay for TRPC4 activator project, cell-based, HEK293, membrane potential dye, duplicate (AID 434950;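 active = membrane potential signal rise above negative control mean plus 3 SD in both duplicates, also active in the earlier TRPC4 screen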;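 for activation: 0% = buffer only wells and 100% = acetylcholine maximal-effect wells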); details: HEK293 TRPC6, membrane potential fluorescence, at 10 µM; active compounds read high
[11] = biological target: Short transient receptor potential channel 6 (Mus musculus) (UniProt Q61143); assay: TRPC6 potentiation by TRPC4 potentiator hits, confirmation, selectivity assay for TRPC4 potentiator project, HEK293 cells, membrane potential dye, duplicate (AID 434952;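 active = compound raising the membrane signal above positive-control mean plus 3 SD in both repeats, and a primary screen hit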); details: HEK293 TRPC6, membrane potential dye fluorescence, at 10 µM, maximal acetylcholine added after compound; active compounds read high
[12] = biological target: Short transient receptor potential channel 4 (Mus musculus) (UniProt Q9QUQ5); assay: calcium flux activators in TRPC4/5HT1a cells, counter-screen for TRPC4 activator project, cell-based, second counter screen, HEK293 TRPC4/5HT1a, Fluo-4 (AID 434977;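 active = calcium signal rise above buffer-control mean plus 5 SD in both duplicates, and also a hit in the primary screen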;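 for activation: plate controls were assay buffer for no effect and maximal serotonin response for full effect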); details: Fluo-4 calcium flux, at 10 µM; active compounds read high
[13] = calcium flux inhibitors in TRPC4/5HT1a cells, confirmation, counter-screen for TRPC4 inhibitor project, cell-based, second counter screen, HEK293 TRPC4/5HT1a, Fluo-4 (AID 434978;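 active = primary screen active whose calcium signal fell more than 3 SD beyond the full-serotonin control mean in both duplicate plates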;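 for outcome: serotonin given first at submaximal then at maximal dose after compound preincubation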); details: Fluo-4 calcium flux, at 10 µM, serotonin added to trigger calcium flux; active compounds read high
[14] = test system: TRPC4 (mouse), co-expressed with 5HT1a in HEK293; assay: calcium flux potentiators in TRPC4/5HT1a cells, confirmation, counter-screen for TRPC4 potentiator project, cell-based, second counter screen, HEK293 TRPC4/5HT1a, Fluo-4 (AID 434979;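 active = signal rise over 3 SD above mean of control wells given weak agonist, in both repeats and first screen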); details: Fluo-4 calcium flux, at 10 µM, serotonin added at its EC20 dose; active compounds read high
[15] = calcium flux activation in mu-opioid HEK293 cells, confirmation, counter-screen for TRPC4 activator project, cell-based, HEK293 mu-opioid receptor line (AID 449723;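 active = hit in primary screen, with calcium signal over 5 SD above buffer well mean in both duplicates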;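 note: counter screen cells carry the mu-opioid receptor alone and lack TRPC4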); details: Fluo-4 calcium fluorescence, at 10 µM; active compounds read high
[16] = calcium flux enhancement in mu-opioid HEK293 cells, confirmation, counter-screen for TRPC4 allosteric potentiator project, cell-based, HEK293 mu-opioid receptor line (AID 449724;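 active = calcium signal rise more than 3 SD above the low-dose agonist control mean, in both duplicate plates and the primary screen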); details: Fluo-4 calcium flux, at 10 µM, compound added before EC20 DAMGO stimulus; active compounds read high

COCCn1c(SCc2ccc(OC)c(F)c2)nc2ccccc2c1=O
active: inhibition [5] 95% | inhibition [13] 16.1%
inactive: outcome [1] | outcome [2] | outcome [3] | outcome [4] | outcome [6] | outcome [7] | outcome [8] | outcome [9] | outcome [10] | outcome [11] | outcome [12] | outcome [14] | outcome [15] | outcome [16]

Cc1ccc(NC(=O)c2cc(N3C(=O)C=CC3=O)ccc2N2CCOCC2)cc1
active: inhibition [5] 91% | inhibition [6] 38% | inhibition [13] 34.6%
inactive: outcome [1] | outcome [2] | outcome [3] | outcome [4] | outcome [7] | outcome [8] | outcome [9] | outcome [10] | outcome [11] | outcome [12] | outcome [14] | outcome [15] | outcome [16]

CCOC(=O)c1c(-c2cccc(C)c2)csc1NC(=O)C1CC=CCC1C(=O)O (stereo not given)
active: inhibition [5] 89% | inhibition [13] 46.1%
inactive: outcome [1] | outcome [2] | outcome [3] | outcome [4] | outcome [6] | outcome [7] | outcome [8] | outcome [9] | outcome [10] | outcome [11] | outcome [12] | outcome [14] | outcome [15] | outcome [16]

Nc1c2c(nc3ccccc13)CCC2
active: inhibition [5] 97% | inhibition [6] 44% | inhibition [9] 16.5% | inhibition [13] 29.6%
inactive: outcome [1] | outcome [2] | outcome [3] | outcome [4] | outcome [7] | outcome [8] | outcome [10] | outcome [11] | outcome [12] | outcome [14] | outcome [15] | outcome [16]

OCC1(CCc2ccccc2)CCN(Cc2cc(Cl)ccc2O)CC1
inactive: outcome [1] | outcome [2] | outcome [3] | outcome [4] | outcome [6] | outcome [7] | outcome [8] | outcome [9] | outcome [10] | outcome [11] | outcome [12] | outcome [13] | outcome [14] | outcome [15] | outcome [16]
active: inhibition [5] 79%

CCCn1c(=O)c2ccccc2n2c(SCCOc3ccccc3)nnc12
inactive: outcome [1] | outcome [2] | outcome [3] | outcome [4] | outcome [6] | outcome [7] | outcome [8] | outcome [9] | outcome [10] | outcome [11] | outcome [12] | outcome [14] | outcome [15] | outcome [16]
active: inhibition [5] 67% | inhibition [13] 37.4%

O=C(COC(=O)c1c(Cl)cccc1Cl)Nc1ccccc1Br
active: inhibition [5] 71% | inhibition [13] 29.5%
inactive: outcome [1] | outcome [2] | outcome [3] | outcome [4] | outcome [6] | outcome [7] | outcome [8] | outcome [9] | outcome [10] | outcome [11] | outcome [12] | outcome [14] | outcome [15] | outcome [16]

Cc1ccc(-n2nc(-c3cccs3)cc2C(=O)NCC2CCCO2)c(C)c1 (stereo not given)
active: inhibition [5] 79% | activation [10] 32%
inactive: outcome [1] | outcome [2] | outcome [3] | outcome [4] | outcome [6] | outcome [7] | outcome [8] | outcome [9] | outcome [11] | outcome [12] | outcome [13] | outcome [14] | outcome [15] | outcome [16]

O=C(C[n+]1cc(-c2ccc(Cl)c(Cl)c2)n2c1CCC2)N1c2ccccc2Sc2ccccc21
inactive: outcome [1] | outcome [2] | outcome [3] | outcome [4] | outcome [6] | outcome [7] | outcome [8] | outcome [10] | outcome [11] | outcome [12] | outcome [14] | outcome [15] | outcome [16]
active: inhibition [5] 75% | inhibition [9] 53.5% | inhibition [13] 18.7%

C=CCc1ccccc1OCC(CN1CCCCC1)OC(C)=O (stereo not given)
active: inhibition [5] 74% | inhibition [6] 43%
inactive: outcome [1] | outcome [2] | outcome [3] | outcome [4] | outcome [7] | outcome [8] | outcome [9] | outcome [10] | outcome [11] | outcome [12] | outcome [13] | outcome [14] | outcome [15] | outcome [16]

O=[N+]([O-])c1ccc(O)c(C2=NNC(c3ccccc3F)C2)c1 (stereo not given)
inactive: outcome [2] | outcome [3] | outcome [4] | outcome [6] | outcome [7] | outcome [8] | outcome [10] | outcome [11] | outcome [13] | outcome [14] | outcome [16]
active: activation [1] 87% | inhibition [5] 55% | inhibition [9] 50% | activation [12] 8.52% | activation [15] 20.8%

Cc1ccc(OCCn2c(C)nc3ccccc32)cc1
active: inhibition [5] 94% | inhibition [6] 61% | inhibition [13] 13%
inactive: outcome [1] | outcome [2] | outcome [3] | outcome [4] | outcome [7] | outcome [8] | outcome [9] | outcome [10] | outcome [11] | outcome [12] | outcome [14] | outcome [15] | outcome [16]

Cc1ccc(-c2[nH]c3ccccc3c2SCCN)cc1
active: inhibition [9] 34.5%
inactive: outcome [1] | outcome [2] | outcome [3] | outcome [4] | outcome [5] | outcome [6] | outcome [7] | outcome [8] | outcome [10] | outcome [11] | outcome [12] | outcome [13] | outcome [14] | outcome [15] | outcome [16]

Nc1cc(=O)nc(SCC(=O)N2CCN(c3ccccc3)CC2)n1-c1ccc(F)cc1
active: inhibition [5] 95% | inhibition [6] 45% | inhibition [13] 43.7%
inactive: outcome [1] | outcome [2] | outcome [3] | outcome [4] | outcome [7] | outcome [8] | outcome [9] | outcome [10] | outcome [11] | outcome [12] | outcome [14] | outcome [15] | outcome [16]

CC12CCC(C/C1=N/OC(=O)c1cccc([N+](=O)[O-])c1)C2(C)C (stereo not given)
inactive: outcome [1] | outcome [2] | outcome [3] | outcome [4] | outcome [7] | outcome [8] | outcome [9] | outcome [10] | outcome [11] | outcome [12] | outcome [14] | outcome [15] | outcome [16]
active: inhibition [5] 82% | inhibition [6] 40% | inhibition [13] 28.3%
